# Measurements taken from PubChem BioAssay AID1159580 (chemical genetic matrix, 2015).
# The campaign covered roughly 5,500 compounds. About 2,000 (36%) were called active. Not shown: some 18% with an inconclusive outcome. The list shows a part of the results. Values without a mark were called inactive. Cut-off read from the data, not from the text of the source: active = normalized growth mostly below about 0.91 (no sharp cut-off); inconclusive = no clear call, values can overlap the other calls; inactive = mostly above about 0.92.
# Test: chemical genetic growth profiling, strain panel (AID 1159580);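 note: tested at 20 µM; growth read once vehicle control cultures reached saturation at 30 °C; 1 = growth at the plate median or of vehicle wells; lower values mean less growth of the strain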
# Details: S. cerevisiae deletion strains, growth OD
# [1] = locus YAL040C, strain CLN3, stronger effect = lower value
# [2] = locus YCL061C, strain MRC1 (second series), stronger effect = lower value
# [3] = locus YDR363W, strain ESC2, stronger effect = lower value
# [4] = locus YER002W, strain NOP16, stronger effect = lower value
# [5] = locus YNL175C, strain NOP13, stronger effect = lower value
# [6] = locus YNL197C, strain WHI3, stronger effect = lower value
# [7] = locus YNL224C, strain SQS1, stronger effect = lower value
# [8] = locus YOR083W, strain WHI5 (second series), stronger effect = lower value
# [9] = locus YPL241C, strain CIN2, stronger effect = lower value
# [10] = locus YGR078C, strain PAC10, stronger effect = lower value
compound,measurement,setting,value
COc1cc(C(O)CO)ccc1OS(=O)(=O)O (stereo not drawn),normalized growth,[1],0.981
same,normalized growth,[2],1
same,normalized growth,[3],0.994
same,normalized growth,[4],0.991
same,normalized growth,"locus YGR229C, strain SMI1, stronger effect = lower value",1.01
same,normalized growth,[5],0.998
same,normalized growth,[6],1
same,normalized growth,[7],1.01
same,normalized growth,"locus YNL322C, strain KRE1, stronger effect = lower value",1.01
same,normalized growth,[8],1.05
same,normalized growth,[9],0.996
C1COC(NC(C2CC2)C2CC2)=N1,normalized growth,[1],1.01
same,normalized growth,[2],0.997
same,normalized growth,[3],1.01
same,normalized growth,[4],0.995
same,normalized growth,[10],0.997
same,normalized growth,"locus YMR307W, strain GAS1, stronger effect = lower value",0.956
same,normalized growth,[5],1.01
same,normalized growth,[6],0.997
same,normalized growth,[7],0.999
same,normalized growth,[8],1.01
CSc1nc(N)c2ncn([C@@H]3O[C@H](COP(=O)(O)OP(=O)(O)OP(=O)(O)O)[C@H](O)C3O)c2n1 (stereo partly drawn),normalized growth,[1],0.978
same,normalized growth,"locus YDR150W, strain NUM1, stronger effect = lower value",1.03
same,normalized growth,[4],0.998
same,normalized growth,[10],0.981
same,normalized growth,"locus YMR263W, strain SAP30, stronger effect = lower value",1
same,normalized growth,"locus YNL153C, strain GIM3, stronger effect = lower value",1.01
same,normalized growth,[5],0.986
same,normalized growth,[6],0.979
same,normalized growth,[7],0.967
same,normalized growth,[8],1
same,normalized growth,[9],1.01
COc1cc(Br)cc(C=Nc2ccc(Sc3ccccc3)nc2Sc2ccccc2)c1O,normalized growth,"locus YAR019C, strain CDC15, stronger effect = lower value",0.968
same,normalized growth,"locus YBL105C, strain PKC1, stronger effect = lower value",0.976
same,normalized growth,"locus YBR135W, strain CKS1, stronger effect = lower value",0.96
same,normalized growth,"locus YBR136W, strain MEC1, stronger effect = lower value",0.973
same,normalized growth,"locus YBR160W, strain CDC28, stronger effect = lower value",0.965
same,normalized growth,"locus YDL017W, strain CDC7, stronger effect = lower value",0.969
same,normalized growth,"locus YDL028C, strain MPS1, stronger effect = lower value",0.962
same,normalized growth,"locus YDL101C, strain DUN1, stronger effect = lower value",0.969
same,normalized growth,"locus YDL108W, strain KIN28, stronger effect = lower value",0.958
same,normalized growth,"locus YDL132W, strain cdc53, stronger effect = lower value",0.949
same,normalized growth,"locus YDL214C, strain PRR2, stronger effect = lower value",0.838
same,normalized growth,"locus YDR052C, strain DBF4, stronger effect = lower value",0.976
same,normalized growth,"locus YDR054C, strain cdc34, stronger effect = lower value",0.957
same,normalized growth,"locus YDR226W, strain ADK1, stronger effect = lower value",0.964
same,normalized growth,"locus YDR477W, strain SNF1, stronger effect = lower value",0.812
same,normalized growth,"locus YER123W, strain YCK3, stronger effect = lower value",0.831
same,normalized growth,"locus YER133W, strain GLC7, stronger effect = lower value",0.843
same,normalized growth,"locus YFL009W, strain cdc4, stronger effect = lower value",0.955
same,normalized growth,"locus YFL029C, strain CAK1, stronger effect = lower value",0.966
same,normalized growth,"locus YFR003C, strain YPI1, stronger effect = lower value",0.967
same,normalized growth,"locus YFR019W, strain FAB1, stronger effect = lower value",0.969
same,normalized growth,"locus YFR028C, strain CDC14, stronger effect = lower value",0.955
same,normalized growth,"locus YGR040W, strain KSS1, stronger effect = lower value",0.857
same,normalized growth,"locus YGR052W, strain FMP48, stronger effect = lower value",0.782
same,normalized growth,"locus YGR092W, strain DBF2, stronger effect = lower value",0.523
same,normalized growth,"locus YHR030C, strain SLT2, stronger effect = lower value",0.489 (active)
same,normalized growth,"locus YHR079C, strain IRE1, stronger effect = lower value",0.703
same,normalized growth,"locus YHR082C, strain KSP1, stronger effect = lower value",0.845
same,normalized growth,"locus YHR205W, strain SCH9, stronger effect = lower value",0.696
same,normalized growth,"locus YIL147C, strain SLN1, stronger effect = lower value",0.964
same,normalized growth,"locus YJL095W, strain BCK1, stronger effect = lower value",0.638
same,normalized growth,"locus YJL128C, strain PBS2, stronger effect = lower value",0.918
same,normalized growth,"locus YJL157C, strain FAR1, stronger effect = lower value",0.848
same,normalized growth,"locus YJR016C, strain ILV3, stronger effect = lower value",0.974
same,normalized growth,"locus YJR066W, strain TOR1 (second series), stronger effect = lower value",0.848
same,normalized growth,"locus YJR066W, strain TOR1, stronger effect = lower value",0.636
same,normalized growth,"locus YKL048C, strain ELM1, stronger effect = lower value",0.935
same,normalized growth,"locus YKL067W, strain YNK1, stronger effect = lower value",0.808
same,normalized growth,"locus YKL101W, strain HSL1, stronger effect = lower value",0.861
same,normalized growth,"locus YKL193C, strain SDS22, stronger effect = lower value",0.962
same,normalized growth,"locus YKL203C, strain TOR2, stronger effect = lower value",0.91
same,normalized growth,"locus YLR113W, strain HOG1, stronger effect = lower value",0.746 (active)
same,normalized growth,"locus YLR133W, strain CKI1, stronger effect = lower value",0.846
same,normalized growth,"locus YLR403W, strain SFP1, stronger effect = lower value",0.772
same,normalized growth,"locus YML070W, strain DAK1, stronger effect = lower value",0.888
same,normalized growth,"locus YMR001C, strain CDC5, stronger effect = lower value",0.951
same,normalized growth,"locus YMR205C, strain PFK2 (second series), stronger effect = lower value",0.843
same,normalized growth,"locus YMR277W, strain FCP1, stronger effect = lower value",0.959
same,normalized growth,"locus YNL006W, strain LST8, stronger effect = lower value",0.971
same,normalized growth,"locus YNL020C, strain ARK1, stronger effect = lower value",0.82
same,normalized growth,"locus YNL161W, strain CBK1, stronger effect = lower value",0.972
same,normalized growth,"locus YNL183C, strain NPR1, stronger effect = lower value",0.72
same,normalized growth,"locus YNL207W, strain RIO2, stronger effect = lower value",0.961
same,normalized growth,"locus YNL222W, strain SSU72, stronger effect = lower value",0.962
same,normalized growth,"locus YNL307C, strain MCK1 (second series), stronger effect = lower value",0.766
same,normalized growth,"locus YOL078W, strain AVO1, stronger effect = lower value",0.963
same,normalized growth,"locus YOL136C, strain PFK27, stronger effect = lower value",0.893
same,normalized growth,"locus YOR061W, strain CKA2, stronger effect = lower value",0.824
same,normalized growth,"locus YOR119C, strain RIO1, stronger effect = lower value",0.838
same,normalized growth,"locus YOR231W, strain MKK1, stronger effect = lower value",0.766
same,normalized growth,"locus YOR329C, strain SCD5, stronger effect = lower value",0.967
same,normalized growth,"locus YPL031C, strain PHO85, stronger effect = lower value",0.827
same,normalized growth,"locus YPL153C, strain RAD53, stronger effect = lower value",0.808
same,normalized growth,"locus YPL204W, strain HRR25, stronger effect = lower value",0.801
same,normalized growth,"locus YPL209C, strain IPL1, stronger effect = lower value",0.968
same,normalized growth,"locus YPL256C, strain CLN2, stronger effect = lower value",0.794 (active)
same,normalized growth,"locus YPR025C, strain CCL1, stronger effect = lower value",0.962
same,normalized growth,"locus YPR106W, strain ISR1, stronger effect = lower value",0.957
same,normalized growth,"locus YPR111W, strain DBF20, stronger effect = lower value",0.939
same,normalized growth,"strain NNK1, stronger effect = lower value",0.97
same,normalized growth,"strain TSCII, stronger effect = lower value",0.964
